The results in this text go back to PubChem BioAssay (NCATS).

The target of experiment [1] is Lysosomal acid glucosylceramidase (Homo sapiens) (UniProt P04062). The experiment in a line: Glucocerebrosidase-p2 (AID 348; in the data active = potency below about 10 µM; note: potency is the fitted concentration of half-maximal effect). The conditions noted are these: purified GBA, blue fluorogenic substrate, 40 min. Put shortly:
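Normal human glucocerebrosidase (0.2 nM) with blue fluorogenic substrate (80 uM final) in citrate/phosphate pH 5.9 with 10mM sodium taurocholate, 0.01% tween-20; 40 min RT, NaOH/glycine stop; fluorescence Ex 365/Em 440; AC50 from a titration from 0.6 nM upwards.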

Experiment [2] can be described thus: AP1 Signaling Pathway (AID 357; active = well fitted curve in either direction with a large enough effect, not every such curve was filed as active;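 note: ME-180 reporter cells stimulated with EGF at its EC50 level; % is set by controls: 0 for no effect and ±100 for the full control effect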). The conditions noted are these: ME-180 AP-1-bla reporter, EGF-induced, beta-lactamase ratio, 5 h; at 7.69 µM (top of the series) unless noted. In a few lines: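 Titration-series screen for positive or negative modulators of EC50 EGF-induced signaling in ME-180 cells carrying an AP-1-driven beta-lactamase reporter. After 5 hours at 37 degrees Celsius, CCF4 460nm/530nm emission ratio gave %Activity; AC50 values derived.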

The target in experiment [3] is Cytochrome P450 1A2 (Homo sapiens) (UniProt P05177). The experiment in a line: p450-cyp1a2 (AID 410; calls by dose curve; note: potency is the fitted concentration of half-maximal effect;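 for activity change, negative = inhibition: -100% = full effect of reference inhibitor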). The conditions noted are these: recombinant CYP1A2, luciferin-ME demethylation, luminescence; series mostly up to 57 µM. Put shortly: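 O-Demethylation of luciferin 6' methyl ether by human CYP1A2 is monitored as luciferase luminescence. Substrate sits at Km (100uM); enzyme is 20nM. Values are scaled to 57 uM furafylline as maximal inhibition.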

Experiment [4] is described as follows: NFAT Signaling Pathway (AID 444; active = well fitted curve in either direction with a large enough effect, not every such curve was filed as active;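 note: carbachol stimulus at about its EC50 of 1 µM final; % is set by controls: 0 for no effect and ±100 for the full control effect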). Particulars: Jurkat NFAT-bla M1, carbachol, beta-lactamase ratio, 5 h; at 7.69 µM (top of the series) unless noted. Put shortly: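 Read-out: CCF4 FRET ratio (460 nm/530 nm) after 1 h RT dye loading, used for %activity and AC50 from titration series. Cells: Jurkat NFAT-β-lactamase/M1 line, treated with compound plus 1 uM carbachol for 5 h, 37 °C.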

Experiment [5] can be described thus: Stat Signaling Pathway (AID 446; active = well fitted curve in either direction with a large enough effect, not every such curve was filed as active;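 note: ME-180 cervical cancer cells given 40 pM IL-6 alongside compound; SIE-controlled beta-lactamase reporter measured as 460/530 nm FRET emission ratio; % is set by controls: 0 for no effect and ±100 for the full control effect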). The conditions noted are these: ME-180 (cervical carcinoma) SIE beta-lactamase reporter, IL-6 stimulated, 5 h; at 7.69 µM (top of the series) unless noted. Put shortly:
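Overnight-plated ME-180 cells bearing a STAT Inducible Element beta-lactamase reporter; 5 h co-exposure to compound and 40 pM IL-6; values normalized to 300 pM IL-6 and 125 nM JAK inhibitor controls.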

Experiment [6] concerns the target Glucocorticoid receptor (Homo sapiens) (UniProt P04150). The experiment in a line: GR-GFP Redistribution (AID 450;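 active = compounds whose dose series gives a full or clear partial fitted curve of increased nuclear translocation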; note: potency is the fitted concentration of half-maximal effect). The conditions noted are these: U2OS GR-GFP nuclear translocation, laser cytometry, 2 h.
The target is the same in experiment [7]. Kind of experiment: GR-EFC Redistribution (AID 451; calls by dose curve; note: potency is the fitted concentration of half-maximal effect). The conditions noted are these: CHO-K1 GR-EFC translocation, beta-gal luminescence, 2 h. In a few lines: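 Translocation of GR-ED fusion to nuclear EA restores b-gal, read by luminescence after 1 h room-temperature detection. Engineered CHO-K1 biosensor cells, 1,000/well, exposed 2 h at 37 C to titrations up to 46 uM final.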

In experiment [8] the target is Mitogen-activated protein kinase 10 (Mus musculus) (UniProt Q61831). Kind of experiment: JNK3 AlphaScreen Assay (AID 530; active = well fitted curve in either direction with a large enough effect, not every such curve was filed as active;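 note: kinase came from lysate of stimulated human HepG2 cells; signal reports phosphorylation of biotinylated GST-cJun 1-79 at Ser73 with 10 µM ATP; % is set by controls: 0 for no effect and ±100 for the full control effect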). Particulars: JNK3 lysate, c-Jun phosphorylation; series mostly up to 57.1 µM. Put shortly: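 qHTS titrations with 15 min compound pre-incubation before adding ATP (10 uM final). Read-out: AlphaScreen of Ser73-phosphorylated biotin-GST-cJun using HepG2 lysate JNK3 activated by IL-1β and TNFα.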

Experiment [9] concerns the target Cytochrome P450 3A4 (Homo sapiens) (UniProt P08684). Kind of experiment: qHTS Assay for Activators of Cytochrome P450 3A4 (AID 885). Note: nearly all actives have a fitted effect of over 65% in size. Particulars: recombinant CYP3A4, Luciferin-PPXE luminescence, 60 min; series mostly up to 57.1 µM. Put shortly: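 Using 20nM recombinant human CYP3A4 in potassium phosphate (200mM), substrate Luciferin-PPXE at 25uM, luminescent luciferin detection followed a 60-min RT NADPH reaction; data scaled to 57 uM ketoconazole.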

Experiment [10] has as its target Cytochrome P450 2C19 (Homo sapiens) (UniProt P33261). The experiment in a line: qHTS Assay for Inhibitors and Substrates of Cytochrome P450 2C19 (AID 899). Note: potency is the fitted concentration of half-maximal effect; nearly all actives have a fitted effect of over 60% in size. Particulars: recombinant CYP2C19, luciferin-H EGE luminescence; series mostly up to 57.1 µM. Put shortly: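 Luminescence readout of luciferin formed from 10uM Luciferin-H EGE (KM level) by 5 nM CYP2C19 in 50mM KPO4. 60 min NADPH-driven reaction at 37C after 10 min compound preincubation; data scaled to 57uM ketoconazole inhibition.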

Experiment [11] is described as follows: qHTS Assay for Lipid Storage Modulators (AID 1519; calls by dose curve). Particulars: Drosophila S3 cells, BODIPY lipid droplet/cell ratio, laser cytometry, cells loaded with oleic acid; for activity change, negative = inhibition: at 57.5 µM (top of the series). Put shortly: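 Cells seeded at 5,000 per well were treated with compounds over a concentration series and loaded with oleic acid (400 uM, as added). Lipid droplet fluorescence (488 nm excitation, 500-530 nm channel) was read by laser-scanning cytometry and normalized to 20 uM Triacsin C.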

For experiment [12], the target named is Dual specificity protein kinase CLK4 (Homo sapiens) (UniProt Q9HAZ1). The experiment in a line: qHTS Assay for Inhibitors of CDC-like Kinase 4 (Kinase-Glo Assay) (AID 1770). Note: nearly all actives have a fitted effect of over 65% in size. Note: potency is the fitted concentration of half-maximal effect. Particulars: recombinant Clk4, Kinase-Glo ATP depletion luminescence; series mostly up to 66.7 µM. In a few lines:
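Inhibition was judged from remaining ATP, measured by Ultra-Glo luciferase bioluminescence after Clk4 (25 nM) had acted on RS peptide at 1 uM ATP for 4.5 hours, room temperature.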

Experiment [13] has the same target. The experiment in a line: qHTS Assay for Inhibitors of CDC-like Kinase 4 (ADP-Glo Assay) (AID 1771). Note: nearly all actives have a fitted effect of over 70% in size. Note: potency is the fitted concentration of half-maximal effect. Particulars: recombinant CLK4, ADP-Glo luminescence; series mostly up to 80 µM. Put shortly: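 Compounds are pin-transferred onto substrate mix (100 uM RS peptide, 1 uM ATP), then 25 nM Clk4 is added. After 1 hr at room temperature, ADP-Glo reagent runs 45 min, detection reagent 30 min, then luminescence is read.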

The target is the same in experiment [14]. Kind of experiment: qHTS Assay for Inhibitors of CDC-like Kinase 4 (ADP-FP Assay) (AID 1795). Note: nearly all actives have a fitted effect of over 60% in size. Note: potency is the fitted concentration of half-maximal effect. Particulars: Transcreener ADP fluorescence polarization; series mostly up to 50 µM. In a few lines:
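Inhibition of ADP formation by 6.25 nM Clk4 is measured using 1 uM ATP and 100 uM RS repeat peptide over one hour. Produced ADP displaces a fluorescent tracer from antibody, lowering polarization.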

The target in experiment [15] is Ubiquitin carboxyl-terminal hydrolase 1 (Homo sapiens) (UniProt O94782). Kind of experiment: Inhibitors of USP1/UAF1: Pilot qHTS (AID 504865).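 Note: rhodamine fluorescence freed from ubiquitin-rhodamine substrate followed over time; top concentration of the series differs between compounds; % is set by controls: 0 for no effect and ±100 for the full control effect; nearly all actives have a fitted effect of over 35% in size.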 The conditions noted are these: purified USP1/UAF1, Ub-rhodamine cleavage fluorescence; series mostly up to 54.9 µM. In a few lines: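 Kinetic fluorescence assay: 1nM USP1/UAF1, 15 min compound preincubation, then 150nM Ub-Rho; 480/540 nm.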

The target in experiment [16] is 3',5'-cyclic-AMP phosphodiesterase 4B (Homo sapiens) (UniProt Q07343). The experiment in a line: qHTS Assay for Inhibitors of PDE-IV (AID 607; active = well fitted activation curve with a large enough effect in the main read-out, with a control signal flat, not every such curve was filed as active; note: % of control where 0% means no effect). Particulars: HEK293 ACTOne CNG channel cells, membrane potential fluorescence; series mostly up to 22.9 µM. Put shortly: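 Live HEK293 cells with a modified cyclic nucleotide-gated (CNG) channel report intracellular cAMP via membrane-potential dye fluorescence (ex 535/em 590 nm). Endogenous PDE-IV was targeted. Compounds were tested at up to 22.9 uM final; RO 20-1724 100 uM served as control.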

[17] abbreviates: measured here: cell count channel max response.
Where [18] appears, read: measured here: lipid channel max response.

Records with an inconclusive call do not appear. Calls of active or inactive are those of the source. Unless noted, calls come from the whole dose curve; as a rule, active = well fitted curve in the direction sought with a large enough effect; inconclusive = small, poorly fitted or top-dose-only effect, or another doubt; inactive = no such curve, though single readings can be large; an effect the other way counts as inactive or inconclusive.

Dual specificity protein kinase CLK4 (Homo sapiens), sequence (Q9HAZ1 whole entry, looked up): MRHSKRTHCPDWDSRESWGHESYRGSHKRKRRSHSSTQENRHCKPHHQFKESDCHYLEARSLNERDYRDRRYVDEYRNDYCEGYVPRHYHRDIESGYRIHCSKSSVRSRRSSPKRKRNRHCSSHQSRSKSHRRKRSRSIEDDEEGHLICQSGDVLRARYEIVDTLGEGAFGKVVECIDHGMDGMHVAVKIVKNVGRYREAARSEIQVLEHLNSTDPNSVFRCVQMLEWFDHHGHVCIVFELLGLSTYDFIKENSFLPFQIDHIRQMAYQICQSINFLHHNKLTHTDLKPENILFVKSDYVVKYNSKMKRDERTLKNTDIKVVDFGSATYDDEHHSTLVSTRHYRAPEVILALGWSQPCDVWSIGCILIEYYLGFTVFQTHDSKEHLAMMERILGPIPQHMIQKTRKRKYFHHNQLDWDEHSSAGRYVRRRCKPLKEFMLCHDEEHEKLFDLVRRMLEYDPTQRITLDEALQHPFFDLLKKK
3',5'-cyclic-AMP phosphodiesterase 4B (Homo sapiens), sequence (Q07343 whole entry, looked up): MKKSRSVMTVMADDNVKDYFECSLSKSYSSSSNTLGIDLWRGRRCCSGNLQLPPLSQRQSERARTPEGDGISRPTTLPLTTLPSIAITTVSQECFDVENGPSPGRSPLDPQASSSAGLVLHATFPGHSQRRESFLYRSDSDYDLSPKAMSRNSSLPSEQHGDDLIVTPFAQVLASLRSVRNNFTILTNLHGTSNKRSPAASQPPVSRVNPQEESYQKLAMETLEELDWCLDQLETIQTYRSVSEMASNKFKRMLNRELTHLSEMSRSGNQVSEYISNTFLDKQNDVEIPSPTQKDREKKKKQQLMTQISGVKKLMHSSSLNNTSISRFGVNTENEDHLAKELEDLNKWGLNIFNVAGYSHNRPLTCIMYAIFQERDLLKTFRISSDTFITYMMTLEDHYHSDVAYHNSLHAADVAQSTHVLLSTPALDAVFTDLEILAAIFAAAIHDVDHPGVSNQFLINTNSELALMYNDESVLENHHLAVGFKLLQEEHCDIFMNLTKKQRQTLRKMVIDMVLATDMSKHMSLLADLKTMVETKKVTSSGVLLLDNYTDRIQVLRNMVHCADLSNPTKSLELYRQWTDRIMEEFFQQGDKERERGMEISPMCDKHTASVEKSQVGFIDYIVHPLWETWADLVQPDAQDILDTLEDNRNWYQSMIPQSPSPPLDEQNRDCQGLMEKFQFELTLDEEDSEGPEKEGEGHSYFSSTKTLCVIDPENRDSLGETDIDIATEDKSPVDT
Lysosomal acid glucosylceramidase (Homo sapiens), sequence (P04062 whole entry, looked up): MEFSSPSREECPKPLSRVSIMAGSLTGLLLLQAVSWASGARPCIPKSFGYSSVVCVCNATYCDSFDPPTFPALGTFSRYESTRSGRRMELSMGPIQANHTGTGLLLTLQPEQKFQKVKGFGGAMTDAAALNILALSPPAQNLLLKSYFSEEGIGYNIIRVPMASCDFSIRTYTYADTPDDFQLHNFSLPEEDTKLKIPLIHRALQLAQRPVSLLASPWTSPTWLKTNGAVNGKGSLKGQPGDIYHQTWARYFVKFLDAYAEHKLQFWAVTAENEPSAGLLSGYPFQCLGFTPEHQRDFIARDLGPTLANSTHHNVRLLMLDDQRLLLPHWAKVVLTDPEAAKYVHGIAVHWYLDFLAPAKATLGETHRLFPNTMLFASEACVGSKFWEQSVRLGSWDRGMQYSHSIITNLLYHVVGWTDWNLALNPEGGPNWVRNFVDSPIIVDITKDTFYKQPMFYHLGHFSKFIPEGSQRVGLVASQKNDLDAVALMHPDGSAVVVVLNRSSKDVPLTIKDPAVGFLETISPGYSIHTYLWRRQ
Ubiquitin carboxyl-terminal hydrolase 1 (Homo sapiens), sequence (O94782 whole entry, looked up): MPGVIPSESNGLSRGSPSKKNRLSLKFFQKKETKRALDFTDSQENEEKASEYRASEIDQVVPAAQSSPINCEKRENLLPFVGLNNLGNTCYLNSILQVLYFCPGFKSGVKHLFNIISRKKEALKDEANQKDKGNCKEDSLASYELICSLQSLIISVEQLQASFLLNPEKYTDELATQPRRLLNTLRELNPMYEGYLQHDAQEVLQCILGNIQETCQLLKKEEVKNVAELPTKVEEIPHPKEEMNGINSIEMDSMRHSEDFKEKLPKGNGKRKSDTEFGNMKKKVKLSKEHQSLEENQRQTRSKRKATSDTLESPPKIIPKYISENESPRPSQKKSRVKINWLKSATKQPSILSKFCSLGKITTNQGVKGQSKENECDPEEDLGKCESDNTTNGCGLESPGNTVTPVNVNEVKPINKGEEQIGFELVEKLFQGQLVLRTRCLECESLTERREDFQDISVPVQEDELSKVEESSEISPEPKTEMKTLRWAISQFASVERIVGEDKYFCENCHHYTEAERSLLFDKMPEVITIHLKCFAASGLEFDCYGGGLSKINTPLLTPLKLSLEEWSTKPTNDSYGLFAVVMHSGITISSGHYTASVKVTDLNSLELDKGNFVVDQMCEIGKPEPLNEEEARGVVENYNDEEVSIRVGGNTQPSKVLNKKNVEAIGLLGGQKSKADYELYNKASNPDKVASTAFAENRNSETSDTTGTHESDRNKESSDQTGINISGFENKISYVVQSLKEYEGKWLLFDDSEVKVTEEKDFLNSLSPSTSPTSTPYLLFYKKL
Cytochrome P450 1A2 (Homo sapiens), sequence (P05177 whole entry, looked up): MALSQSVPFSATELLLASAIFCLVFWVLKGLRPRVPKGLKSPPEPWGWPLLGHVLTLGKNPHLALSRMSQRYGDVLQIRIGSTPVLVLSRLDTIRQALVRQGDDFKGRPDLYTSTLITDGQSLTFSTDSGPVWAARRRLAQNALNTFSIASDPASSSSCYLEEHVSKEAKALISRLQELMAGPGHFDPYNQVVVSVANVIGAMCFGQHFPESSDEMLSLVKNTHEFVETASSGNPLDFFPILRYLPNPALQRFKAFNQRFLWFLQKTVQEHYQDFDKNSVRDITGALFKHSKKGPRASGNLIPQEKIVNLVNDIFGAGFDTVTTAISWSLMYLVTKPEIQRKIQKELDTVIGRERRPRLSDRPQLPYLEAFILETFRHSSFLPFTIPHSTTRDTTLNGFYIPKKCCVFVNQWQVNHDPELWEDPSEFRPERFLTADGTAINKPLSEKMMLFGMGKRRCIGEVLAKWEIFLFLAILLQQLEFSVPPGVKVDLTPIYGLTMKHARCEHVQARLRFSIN
Glucocorticoid receptor (Homo sapiens), sequence (P04150 whole entry, looked up, the tested form may be a part): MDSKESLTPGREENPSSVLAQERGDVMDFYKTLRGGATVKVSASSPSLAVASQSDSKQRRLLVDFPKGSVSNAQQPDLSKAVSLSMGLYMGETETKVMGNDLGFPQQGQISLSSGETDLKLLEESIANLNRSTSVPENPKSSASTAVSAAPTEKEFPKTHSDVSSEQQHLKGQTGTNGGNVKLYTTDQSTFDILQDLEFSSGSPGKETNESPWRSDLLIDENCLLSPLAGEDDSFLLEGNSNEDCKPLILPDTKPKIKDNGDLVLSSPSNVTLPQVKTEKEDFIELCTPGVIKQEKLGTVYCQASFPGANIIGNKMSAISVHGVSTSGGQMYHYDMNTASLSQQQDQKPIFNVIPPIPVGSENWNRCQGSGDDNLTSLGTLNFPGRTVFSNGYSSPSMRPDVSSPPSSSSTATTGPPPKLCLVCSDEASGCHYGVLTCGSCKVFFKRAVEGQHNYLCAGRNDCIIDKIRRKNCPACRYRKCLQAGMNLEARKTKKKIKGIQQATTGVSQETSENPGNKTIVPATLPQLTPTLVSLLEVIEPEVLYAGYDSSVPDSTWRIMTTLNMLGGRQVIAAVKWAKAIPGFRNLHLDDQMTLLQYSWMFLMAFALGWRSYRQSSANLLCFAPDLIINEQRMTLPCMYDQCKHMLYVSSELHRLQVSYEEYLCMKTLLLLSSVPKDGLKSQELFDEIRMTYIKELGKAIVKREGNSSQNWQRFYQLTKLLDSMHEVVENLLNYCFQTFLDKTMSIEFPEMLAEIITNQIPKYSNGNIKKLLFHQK
Cytochrome P450 3A4 (Homo sapiens), sequence (P08684 whole entry, looked up): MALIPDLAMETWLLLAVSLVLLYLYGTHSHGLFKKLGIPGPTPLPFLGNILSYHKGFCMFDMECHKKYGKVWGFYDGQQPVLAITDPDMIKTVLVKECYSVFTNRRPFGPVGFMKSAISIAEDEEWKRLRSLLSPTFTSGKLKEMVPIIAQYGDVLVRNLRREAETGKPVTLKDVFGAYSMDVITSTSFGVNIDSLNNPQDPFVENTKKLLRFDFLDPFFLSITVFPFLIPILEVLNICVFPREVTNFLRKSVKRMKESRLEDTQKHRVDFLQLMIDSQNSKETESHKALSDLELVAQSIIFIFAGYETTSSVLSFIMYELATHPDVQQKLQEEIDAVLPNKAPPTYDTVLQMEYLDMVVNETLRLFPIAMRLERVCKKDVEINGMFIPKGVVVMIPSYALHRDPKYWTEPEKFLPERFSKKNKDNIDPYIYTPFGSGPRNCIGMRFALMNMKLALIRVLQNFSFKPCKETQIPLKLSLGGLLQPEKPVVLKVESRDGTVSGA
Cytochrome P450 2C19 (Homo sapiens), sequence (P33261 whole entry, looked up): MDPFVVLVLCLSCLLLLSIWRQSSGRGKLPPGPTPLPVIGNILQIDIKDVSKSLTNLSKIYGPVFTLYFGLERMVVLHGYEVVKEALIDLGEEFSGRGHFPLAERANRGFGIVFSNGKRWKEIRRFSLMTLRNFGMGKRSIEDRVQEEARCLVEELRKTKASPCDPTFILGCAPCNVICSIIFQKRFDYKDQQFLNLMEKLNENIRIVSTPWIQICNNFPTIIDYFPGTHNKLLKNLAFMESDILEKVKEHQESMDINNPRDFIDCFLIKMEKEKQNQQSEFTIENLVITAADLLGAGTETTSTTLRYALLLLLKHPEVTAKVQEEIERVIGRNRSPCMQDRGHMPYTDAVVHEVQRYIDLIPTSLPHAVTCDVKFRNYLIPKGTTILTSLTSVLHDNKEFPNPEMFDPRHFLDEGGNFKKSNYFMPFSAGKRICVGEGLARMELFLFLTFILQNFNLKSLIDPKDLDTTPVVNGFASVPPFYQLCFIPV

In the case of `COc1ccccc1-c1ccc2ncnc(NCc3ccccc3)c2c1`, the Potency in [1] is > 11.4 µM (inactive); in experiment [3] it was 2 µM (active); in [6] it was > 46 µM (inactive); in experiment [7] it was > 46 µM (inactive); in experiment [10], 3.98 µM (active); in [12], 3.98 µM (active). Moreover, the Potency in experiment [13] is 6.31 µM (active); in [14] it was 2.82 µM (active). In addition, the figures for the activity change, negative = inhibition in experiment [2], in [4] and in [11] were -25.6% (inactive), 0.253% (inactive) and -15.2% (inactive), respectively. In addition, the activity, negative = inhibition in [5] was -8.43% (inactive). Moreover, the Potency entry in experiment [8], in experiment [9] and in experiment [15] was “inactive” throughout. The max response is -12.6% in experiment [11] (setting [17]) and -27.8% in [11] (setting [18]).
With `COc1ccc(-n2c(=O)c(-c3ccc(F)cc3)nc3cnc(N4CCNCC4)nc32)cc1`, the Potency in experiment [1] was > 11.4 µM (inactive); in experiment [6] it was > 9.22 µM (inactive); in [7], > 46 µM (inactive). Besides, the activity change, negative = inhibition in [2] was -1.98% (inactive); in [4] it was 27.8% (inactive); in experiment [11], 0.369% (inactive). The activity, negative = inhibition in experiment [5] is 9.23% (inactive). In addition, the Potency result in experiment [8], in experiment [16], in experiment [12], in experiment [13], in [14] and in experiment [15] was “inactive” in each case. Also, the max response in experiment [11] (setting [17]) came out at 11.2%; in experiment [11] (setting [18]), 12.6%.
As to `O=c1cnc2cnc(N3CCNCC3)nc2n1C1CC1`, the Potency in [1] was > 11.4 µM (inactive); in [6] it was > 9.22 µM (inactive); in experiment [7], > 46 µM (inactive). Also, the activity change, negative = inhibition is -8.15% (inactive) in experiment [2], -1.86% (inactive) in experiment [4] and 0.852% (inactive) in experiment [11]. The activity, negative = inhibition in [5] was -7.26% (inactive). The Potency result in experiment [8], in [16], in [12], in experiment [13], in [14] and in experiment [15] was “inactive” throughout. The max response in experiment [11] (setting [17]) is 9.12%; in [11] (setting [18]), 7.84%.
With `CN(C)Cc1ccccc1-c1cc(NCc2ccccc2)ncn1`, the figures for the Potency in experiment [1], in experiment [6] and in [7] were > 11.4 µM (inactive), > 46 µM (inactive) and > 46 µM (inactive), respectively. For the same compound, the figures for the activity change, negative = inhibition in [2] and in experiment [11] were -0.0154% (inactive) and 4.72% (inactive), respectively. The Potency result in experiment [3], in experiment [8], in experiment [12], in experiment [13], in experiment [14] and in experiment [15] was “inactive” throughout. The activity, negative = inhibition in [5] was 12.3% (inactive). In addition, the results for the max response in [11] (setting [17]) and in experiment [11] (setting [18]) were 6.7% and 9.63%, respectively.
`N#CCCn1c(=O)c(-c2ccc(F)cc2)nc2cnc(OCc3ccccc3)nc21`: the Potency in experiment [1] was > 11.4 µM (inactive); in experiment [3], 1.58 µM (active); in [6] it was > 9.22 µM (inactive); in [7], > 46 µM (inactive). For the same compound, the values for the activity change, negative = inhibition in [4] and in experiment [11] were -4.49% (inactive) and -1.54% (inactive), respectively. The activity, negative = inhibition in experiment [5] was -20.1% (inactive). The Potency entry in experiment [8], in experiment [16], in experiment [9], in experiment [12], in experiment [13] and in experiment [14] was “inactive” throughout. Further, in experiment [15], the Potency result is “inactive”. Besides, the max response in experiment [11] (setting [17]) was 0.762%; in experiment [11] (setting [18]), -3.12%.
